± gives the standard deviation of the averaged measurements.
Tested on: firefly luciferase (FLuc)
Assay: residual bioluminescent signal relative to negative (DMSO) control; higher = less interference (more residual luciferase signal)
Description: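 Purified luciferase (FLuc 10 nM + 10 uM D-luciferin; NLuc 10 pM + 10 uM furimazine; RLuc 50 pM + 2 uM coelenterazine) in 384-well plates; metal salt pre-incubated with enzyme 10 min at RT, substrate added and luminescence read after 10 min. Signal normalised to plate DMSO negative control (% N_VALUE = x/mean neg *100); triplicate wells at 0.01, 1 and 5 mM salt.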

[1] = metal salt concentration 0.01 mM, HEPES conditions (100 mM HEPES, 5 mM MgSO4, 10 uM ATP, pH 7.5)
[2] = metal salt concentration 0.01 mM, screening conditions (0.5 mM Tris, 50 mM glycine, 0.5 mM EDTA, 5 mM MgSO4, 10 uM ATP, pH 7.6)
[3] = metal salt concentration 1 mM, HEPES conditions (100 mM HEPES, 5 mM MgSO4, 10 uM ATP, pH 7.5)
[4] = metal salt concentration 1 mM, screening conditions (0.5 mM Tris, 50 mM glycine, 0.5 mM EDTA, 5 mM MgSO4, 10 uM ATP, pH 7.6)
[5] = metal salt concentration 5 mM, HEPES conditions (100 mM HEPES, 5 mM MgSO4, 10 uM ATP, pH 7.5)
[6] = metal salt concentration 5 mM, screening conditions (0.5 mM Tris, 50 mM glycine, 0.5 mM EDTA, 5 mM MgSO4, 10 uM ATP, pH 7.6)

Row | SMILES | residual bioluminescent signal [1] [%] | residual bioluminescent signal [2] [%] | residual bioluminescent signal [3] [%] | residual bioluminescent signal [4] [%] | residual bioluminescent signal [5] [%] | residual bioluminescent signal [6] [%]
1 | O=[N+]([O-])[O-].O=[N+]([O-])[O-].O=[N+]([O-])[O-].[Al+3] [aluminium nitrate] | 78.9 ± 7.9 | 75.8 ± 6 | 0.679 ± 0.47 | 0.343 ± 0.17 | 0.543 ± 0.23 | 90.5 ± 5.5
2 | O=[N+]([O-])[O-].O=[N+]([O-])[O-].[Ni+2] [nickel(II) nitrate] | 64.7 ± 8.8 | 71.2 ± 7.5 | 2.31 ± 1.6 | 0.501 ± 0.33 | 0.814 ± 0.41 | 0.58 ± 0.091
3 | O=[N+]([O-])[O-].O=[N+]([O-])[O-].[Pb+2] [lead(II) nitrate] | 3.12 ± 1.6 | 93.3 ± 4.7 | 0.814 ± 0.41 | 0.685 ± 0.48 | 0.95 ± 0.23 | 0.343 ± 0.17
4 | O=[N+]([O-])[O-].[Li+] [lithium nitrate] | 92.2 ± 20 | 93 ± 5.3 | 92.2 ± 40 | 85.8 ± 4.8 | 90.5 ± 3.9 | 74.5 ± 2.7
5 | O=[N+]([O-])[O-].O=[N+]([O-])[O-].O=[N+]([O-])[O-].[Ga+3] [gallium(III) nitrate] | 86.3 ± 16 | 3.77 ± 5 | 72.6 ± 17 | 0.264 ± 0.091 | 0.679 ± 0.47 | 0.474 ± 0.48
6 | [Cl][Sn][Cl] [tin(II) chloride] | 41.7 ± 13 | 90.8 ± 3.9 | 1.22 ± 0.41 | 0.369 ± 0.12 | 1.9 ± 0.62 | 0.553 ± 0.079
